Inhibition data for 105 compounds are collected here from PubChem BioAssay AID651674 (The Scripps Research Institute Molecular Screening Center, 2012).

Hit rate of the full screen: of about 2,200 compounds, about 1,700 (77%) were called active. So high a share suggests a set chosen from earlier hits. The list is a sample of the results. A number with no mark means an inactive call.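 The calls were made as follows: active = mean inhibition across replicate wells exceeding the computed hit threshold (cut at about 13% in these data); inactive = the rest.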

Chain of Hepatocyte nuclear factor 4-alpha (Homo sapiens) (P41235 whole entry, looked up, the tested form may be a part): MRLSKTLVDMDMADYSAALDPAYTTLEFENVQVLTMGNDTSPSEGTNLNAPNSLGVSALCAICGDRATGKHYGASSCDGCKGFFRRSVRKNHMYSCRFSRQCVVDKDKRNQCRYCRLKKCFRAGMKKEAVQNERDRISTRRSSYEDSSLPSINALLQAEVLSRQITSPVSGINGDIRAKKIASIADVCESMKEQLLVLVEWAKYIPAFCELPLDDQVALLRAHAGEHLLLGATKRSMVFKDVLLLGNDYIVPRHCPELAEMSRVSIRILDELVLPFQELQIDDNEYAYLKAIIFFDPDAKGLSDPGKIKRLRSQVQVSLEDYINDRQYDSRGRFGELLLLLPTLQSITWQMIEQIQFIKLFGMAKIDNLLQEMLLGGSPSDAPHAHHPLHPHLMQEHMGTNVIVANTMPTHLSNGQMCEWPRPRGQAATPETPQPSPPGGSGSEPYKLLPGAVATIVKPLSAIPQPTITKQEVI

This assay has as its target Hepatocyte nuclear factor 4-alpha (Homo sapiens) (UniProt P41235). Briefly: HNF4 dimerization inhibitors, counter-screen for ABHD5-PLIN5 interaction inhibitor project, biochemical, split-luciferase complementation, luminescence (AID 651674).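 Also: light from luciferase halves that rejoin when HNF4 fusion proteins dimerize; 0% = DMSO only wells and the 100% control is not given.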 As to conditions: at 4 µM, hits give high values.
Turning to `O=C(O)c1ccc2c(c1)C(=O)N(c1ccc(/C=C/C(=O)c3ccccc3)cc1)C2=O`, the inhibition was 89.2% (active).
With `CC1Cc2ccccc2N1CC(=O)Nc1ccc(S(N)(=O)=O)cc1` (stereo not given) the figure was -0.75%; with `Cc1ccc(CS(=O)(=O)c2ncc(Cl)c(C(=O)Nc3nnc(C)s3)n2)cc1`, 91.8% (active).
The figure for `Cc1ccc(NC(=O)c2cc(-c3ccc(C)o3)nc3ccccc23)nc1` is 44.1% (active).
With `Cc1cccc(C)c1NC(=O)C(Cl)C(=O)c1ccccc1` (stereo not given) the figure was 58.4% (active); with `Cc1ccc(-n2nc(-c3ccco3)cc2C(=O)NCc2cccnc2)cc1`, 79.1% (active).
Regarding `CCS(=O)(=O)Nc1ccc(C2=NN(S(=O)(=O)c3ccc(F)cc3)C(c3ccco3)C2)cc1` (stereo not given), the inhibition was 9.93%.
Regarding `COC(=O)c1nc(NC(=O)c2ccc(C(C)(C)C)cc2)n[nH]1`, the inhibition is 4.25%.
With `O=C1C=C(c2ccc(Cl)cc2)C(=O)N1Nc1ccccc1` the figure was 107% (active).
The figure for `COc1ccc(-n2cc(CNC3CCOCC3)c(-c3cccc(F)c3)n2)cc1` is -1.5%.
The figure for `O=C(c1cccnc1)N(c1cc2sc(=O)oc2c2ccccc12)S(=O)(=O)c1ccccc1` is 104% (active).
Regarding `Cc1ccc(SC(CC(=O)c2ccc(C(C)(C)C)cc2)C(=O)O)cc1` (stereo not given), the inhibition was 89.8% (active).
For `CC1(C(=O)NCc2cccc3ccccc23)CCN1Cc1ccc(-c2ccccc2)o1` (stereo not given), the inhibition was 40.2% (active).
Turning to `CN(C)CCCNC(=O)/C=C/c1ccc(OCc2c(F)cccc2Cl)cc1`, the inhibition was 6.86%.
With `COC(C/C=C/C(=O)[C@@H](C)OCc1ccccc1)OC` the figure was 44.4% (active); with `CCOC(=O)C(=Cc1ccccc1)C(=O)c1ccccc1`, 97% (active).
With `CC(C)(C)C1C/C(=C/c2ccco2)C(=O)/C(=C/c2ccco2)C1` (stereo not given) the figure was 78.9% (active); with `N#Cc1ccccc1S(=O)(=O)N1CCN(Cc2c(O)ccc3ccccc23)CC1`, 86.6% (active).
With `O=[N+]([O-])/C=C/c1ccc2c(ccn2Cc2ccccc2)c1` the figure was 108% (active); with `CCCCOC(=O)CNc1nnc(SCC(=O)OCC)[nH]c1=O`, 103% (active); with `CC1=CC(C)(C)Nc2ccc(OC(=O)CN3C(=O)C4CCCCC4C3=O)cc21` (stereo not given), 52.3% (active).
Turning to `COc1ccc(CNC(=O)/C(C#N)=C/c2cccc(OC)c2OC)cc1`, the inhibition is 45.7% (active).
Take `CCC(C(=O)OCCN(CC)CC)c1ccccc1` (stereo not given): the inhibition was 32.3% (active).
With `Cc1cccc(NC(=O)c2ccc3nsnc3c2)c1C` the figure was -0.5%; with `COc1ccccc1C1/C(=C(/O)c2ccc(C)cc2)C(=O)C(=O)N1Cc1ccco1` (stereo not given), 10.7%.
The figure for `Cc1nnnn1/C(=C\c1ccccc1)C(=O)OCC(=O)N1CC2(C)CC1CC(C)(C)C2` (stereo not given) is 46.1% (active); for `Cc1ccc2nc(-c3ccco3)c(Cc3cccc(Cl)c3)n2c1` it is 49.6% (active); for `O=C1C(Cl)=C(Oc2ccccc2)C(=O)c2ccccc21` it is 105% (active).
In the case of `Cc1cc(C)nc(S/C=C/C(=O)c2ccccc2)n1`, the inhibition is 106% (active).
The figure for `CCCOc1ccc(C(=O)C(CCC(CNCC)C(=O)c2ccc(OCCC)cc2)CNCC)cc1` (stereo not given) is 24.2% (active); for `Cc1[nH]c(=O)c(C(=O)/C=C/c2ccccc2)c2c1CCCC2` it is 37.9% (active); for `CN1CCC[C@@H]1CCO[C@](C)(c1ccccc1)c1ccc(Cl)cc1` it is 9.44%.
With `O=C1C=CC(=O)N1c1ccc(N2CCCCC2)cc1` the figure was 101% (active).
With `COc1cccc2sc(N(CCCN(C)C)C(=O)C(c3ccccc3)c3ccccc3)nc12` the figure was 6.22%.
Consider `CCN(CCCNC(=O)c1ccc2c(c1)NC(=O)CN2C)c1cccc(C)c1`, for which the inhibition is 76.9% (active).
The figure for `Cc1nc2sc(C(c3ccco3)N3CCOCC3)c(O)n2n1` (stereo not given) is -1.74%.
With `CC1(Oc2ccccc2-c2ccno2)CCN(Cc2ccc(-c3ccccc3)o2)C1` (stereo not given) the figure was 48.5% (active).
With `Cc1cccc(C)c1NC(=O)C(c1ccc(C(F)(F)F)cc1)n1c(=O)c(-c2ccco2)nc2ccccc21` (stereo not given) the figure was 15.7% (active).
`Nc1cccc(OCCCCCOc2cccc(N)c2)c1`: the inhibition is -6.94%.
Take `Cc1cccc(CS(=O)(=O)c2ncc(Cl)c(C(=O)Nc3ccc(F)cc3)n2)c1`: the inhibition was 86.8% (active).
The figure for `Cc1csc(NC(=O)NC2(C(F)(F)F)Oc3ccccc3O2)n1` is 99.4% (active); for `O=C(/C(=C/c1cccc(Cl)c1)c1nc2ccccc2[nH]1)c1ccccc1` it is 92% (active); for `C=C1C(=O)[C@]23C[C@H]1CCC2[C@@]1(C)C(C[C@@H]3O)[C@](C)(C(=O)O)CC[C@@H]1O` (stereo not given in full) it is 85.8% (active).
With `O=C(Nc1ccccc1Cl)/C(Cl)=C(\Cl)S(=O)c1ccccc1` (stereo not given) the figure was 108% (active); with `Cc1cccc(NC(=O)c2nc(S(=O)(=O)Cc3ccccc3)ncc2Cl)c1`, 85.1% (active); with `Cc1cc(-c2n[nH]c(=S)n2/N=C/C(Br)=C/c2ccccc2)n[nH]1`, 86.5% (active).
With `CCN(CC)CCN(C(=O)c1ccc2c(c1)CCCC2)c1nc2c(OC)cccc2s1` the figure was 11.7%; with `O=C(NNc1c2ccccc2nc2ccccc12)c1cc2ccccc2cc1O`, 23.8% (active).
Take `Cc1ccn(C(CC(=O)c2ccc(Br)cc2)C(=O)O)n1` (stereo not given): the inhibition was 38.9% (active).
As for `COc1ccc(N/C=C(\C2OC(=O)c3ccccc32)[N+](=O)[O-])cc1` (stereo not given), the inhibition was 22.1% (active).
The figure for `NC(=O)c1nsc(C(=O)N(CC(=O)NCc2ccc(F)cc2)Cc2ccco2)c1N` is 2.04%.
`O=C1/C(=C\c2ccc([N+](=O)[O-])cc2)CS(=O)(=O)C/C1=C/c1ccc([N+](=O)[O-])cc1`: the inhibition was 108% (active).
The figure for `CC(=O)N(c1ccc2oc(=O)sc2c1)S(=O)(=O)c1ccc(C)cc1` is 17.5% (active); for `Cn1sc(=O)c2cc(S(=O)(=O)NC3CC3)ccc21` it is 106% (active); for `CC1(C)CCSC(/C=C/c2ccccc2)=N1` it is 91.4% (active).
With `O=C(NCCOCc1ccc(Cl)cc1)c1ncn[nH]1` the figure was 2.01%; with `Cc1cccc(C=CC(=O)c2ccc(Cl)cc2)c1`, 67.2% (active).
With `c1ccc(CCC2=NCCn3cccc32)cc1` the figure was 4.26%.
`COCCN(CCOC)c1nc(N)c2c(N)nc3c(c2c1C#N)CC(=O)N3Cc1ccc(Cl)cc1`: the inhibition was 9.32%.
With `O=C1/C(=C\c2ccc(O)cc2)CCC1CNc1ccc(Cl)cc1` (stereo not given) the figure was 50% (active); with `COc1ccc2c(c1)c(=Cc1ccc(N(C)C)cc1)c1cc(-c3ccccc3)[n+](C)n12`, 18.1% (active).
Regarding `O=C(/C=C/c1ccc(Cl)c([N+](=O)[O-])c1)c1ccc(O)cc1`, the inhibition is 72.8% (active).
On to `O=C(Nc1ccccc1)c1nnsc1S(=O)(=O)c1ccc(Cl)cc1`, for which the inhibition is 100% (active).
In the case of `O=c1[nH]c(/C=C\c2cccc(C(F)(F)F)c2)nc(O)c1[N+](=O)[O-]`, the inhibition was 73.2% (active).
With `COc1ccc(CCNC(=O)c2nnc(CS(=O)(=O)c3ccccc3)o2)cc1OC` the figure was 2.92%; with `COc1ccc(C(C[N+](=O)[O-])n2nc(C)cc2C)cc1` (stereo not given), 87.3% (active).
As for `O=C(/C=C/c1ccc(Cl)cc1Cl)c1cccnc1`, the inhibition was 105% (active).
Regarding `C[C@@H](CN1CCC[C@H]1CN1C(N)=NC[C@@H]1Cc1ccccc1)N1C[C@@H](Cc2ccccc2)N(CCCC2CCCC2)C1=N`, the inhibition was 6.92%.
Regarding `O=C(CCN1CCc2ccccc2C(O)(c2ccccc2)C1)c1ccc2c(c1)OCCO2` (stereo not given), the inhibition is 100% (active).
With `O=C(NNc1ccccn1)c1ccc(Cl)nc1` the figure was -6.91%.
With `O=C(Nc1nc(-c2ccco2)c(-c2ccco2)s1)c1ccco1` the figure was 77.9% (active); with `CSc1nnc(NC(=O)c2nc(S(=O)(=O)Cc3ccc(C)cc3)ncc2Cl)s1`, 50.1% (active); with `O=C(N/N=C/C=C/c1ccco1)c1cccs1`, 39% (active).
With `Cc1cc2c(c(=O)n1Cc1ccco1)C(c1ccccc1)C(C#N)=C(N)O2` (stereo not given) the figure was 24.5% (active).
As to `COc1ccc2c(c1OC)C(=O)OC2Nc1nc(-c2ccccc2)cs1` (stereo not given), the inhibition is 56.7% (active).
With `CC(=O)Nc1ccc(C=CC(=O)c2ccc([N+](=O)[O-])cc2)cc1` the figure was 82.5% (active).
With `Cc1cccc(C)c1NC(=O)C(c1cccc2ccccc12)n1c(=O)c(-c2ccco2)nc2ccccc21` (stereo not given) the figure was 5.63%; with `CCn1c(SC)nc(O)c(C(c2ccc(OC)c(O)c2)c2c(O)nc(SC)n(CC)c2=O)c1=O`, 52.2% (active); with `COc1ccc(/C=C/C(=O)c2ccc(NS(=O)(=O)c3ccc(C)cc3)cc2)cc1O`, 54.5% (active).
The figure for `COc1ccccc1-n1nnnc1S(=O)(=O)Cc1ccc(Cl)cc1` is 32.1% (active).
`OC(CNCC1CCCO1)Cn1c2ccc(Br)cc2c2cc(Br)ccc21` (stereo not given): the inhibition was -1.25%.
Take `O=C(Cn1nc(CNc2ccc(Cl)cc2)[n+]2c1CCCCC2)c1ccc(Cl)cc1`: the inhibition was 6.95%.
`Cc1nc(-c2ccccc2)sc1C(=O)/C=C/c1ccccc1`: the inhibition is 59.8% (active).
The figure for `COC(=O)/C=C\C(=O)Nc1cccc([N+](=O)[O-])c1` is 109% (active); for `O=C(CCl)Nc1ccc(Sc2ccc(NC(=O)CCl)cc2)cc1` it is 28% (active); for `CC(=O)c1ccc(NC(=O)CCc2nnc3ccc(NCc4ccco4)nn23)cc1` it is 2.03%.
The figure for `CCOC(=O)C(=Cc1ccccc1OC)C(=O)OCC` is 51.8% (active).
With `O=C(NC1CCCCC1)C(c1cc2ccccc2o1)n1c(=O)c(-c2ccco2)nc2ccccc21` (stereo not given) the figure was 12.5% (active); with `Cc1ccc(Cc2c(-c3ccco3)nc3ccc(Cl)cn23)cc1`, 47.3% (active); with `O=[N+]([O-])c1c(NCCO)cc(Sc2nc3ccccc3s2)c2nonc12`, 115% (active).
Take `COc1ccc(-c2cc(C(F)(F)F)nc(S(C)(=O)=O)n2)cc1OC`: the inhibition was 80.6% (active).
With `COC(=O)c1cnn2c(C(F)(F)F)cc(-c3ccco3)nc12` the figure was 9.71%; with `CCc1ccc(NC(=O)CSc2nnc(-c3cnccn3)n2Cc2ccco2)cc1`, 25.6% (active).
With `Cc1ccc(NC(=O)Cn2sc3ccccc3c2=O)cc1` the figure was 118% (active).
The figure for `O=c1[nH][nH]c2c1[C@H](c1ccc(Cl)cc1)O[C@H](CCc1ccccc1)C2` is 12%.
Turning to `COc1ccc2sc(-c3ccccc3OC)c(-c3ccc(OCCN4CCCC4)cc3)c2c1`, the inhibition was 7.03%.
With `O=C(/C=C(O)/C=C/c1ccc(O)cc1)/C=C/c1ccc(O)cc1` the figure was 74.4% (active); with `CCN1CCC(O)(/C=C/c2ccc(C)cc2)C(C(=O)/C=C/c2ccc(C)cc2)C1` (stereo not given), 85.5% (active).
The figure for `CCN1/C(=C\c2ccc3ccccc3[n+]2CC)Sc2cc(C)ccc21` is 22.4% (active); for `N#Cc1ccc(C(C(=O)NCc2ccccc2)n2c(=O)c(-c3ccco3)nc3ccccc32)cc1` (stereo not given) it is 46.7% (active).
As to `CC1=CC(C)(C)Nc2ccc(OC(=O)C(Cc3ccccc3)N3C(=O)C4CCCCC4C3=O)cc21` (stereo not given), the inhibition was 15.7% (active).
For `COC(=O)C1(C)NC(c2ccccc2OC)C2C(=O)N(c3ccccc3)C(=O)C21` (stereo not given), the inhibition was 2.83%.
The figure for `C[C@@H]1C[C@@H]2O[C@H]2/C=C\C=C\C(=O)Cc2c(Cl)c(O)cc(O)c2C(=O)O1` is 47.9% (active).
On to `C=C(C)C(=O)O[C@H]1C/C(C)=C\C(=O)/C=C(\C)[C@H](O)[C@@H]2OC(=O)C(=C)[C@@H]21`, for which the inhibition was 54.8% (active).
The figure for `Cc1c(CCOC(=O)CC23CC4CC(CC(C)(C4)C2)C3)sc[n+]1Cc1ccc([N+](=O)[O-])cc1` is 5.79%.
